A selection: hits, their analogues and other compounds. The true share with any hit is near 4.6%.
TIM10 inh: growth inhibitors of isogenic TIM10 control yeast, primary screen, counter-screen for tim10-1 yeast inhibitor project, luminescence, uHTS | inhibition, % at 10 µM | actives 1.4% (n = 330,000) | S. cerevisiae TIM10 strain growth, BacTiter-Glo luminescence, 24 h;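 active = inhibition of 40% or more at the single tested concentration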;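 note: wild-type TIM10 isogenic control strain grown at permissive 25 °C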
NLRP3 yeast inh: NALP3 inflammasome inhibitors in reconstituted yeast, primary screen, luminescence, uHTS; actives 0.39% (n = 330,000); Yeast reconstituted NLRP3/ASC/caspase-1, beta-gal luminescence, 24 h; inhibition, % at 10 µM;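 active = inhibition of 50% or more; inactive = inhibition below 50%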;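 note: plate controls were induced DMSO wells for no effect and uninduced yeast grown without galactose for full effect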
tim10-1 inh: growth inhibitors of tim10-1 mutant yeast, primary screen, luminescence, uHTS; AID 463190, 2010; S. cerevisiae tim10-1 ts strain growth, BacTiter-Glo, 24 h; inhibition, % at 20 µM; actives 2.2% (n = 330,000);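 active = inhibition of at least 40%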;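 note: mutant grown at 25 °C; 0% = DMSO wells with yeast and 100% = wells holding no yeast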
PfHsp90 set2: growth inhibition of PfHsp90-expressing yeast, primary screen, antimalarial PfHsp90 inhibitor project, S. cerevisiae, BacTiter-Glo luminescence, single point, set 2; BacTiter-Glo ATP, 48 h; yeast lacking PDR1 and PDR3 efflux regulators; actives 0.32% (n = 310,000); inhibition, % at 9.4 µM; AID 504621, 2011;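 active = every replicate shows inhibition above about 80%, whatever the replicate mean, limit read from the data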;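 note: 0% = DMSO neutral controls and 100% = 20 µM radicicol positive controls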
SKKanGAS inh: S. pyogenes SKKanGAS growth inhibitors in kanamycin, primary screen, streptokinase expression inhibitor project, SKKanGAS strain, BacTiter-Glo luminescence; 6 h; inhibition, % at 7.5 µM; actives 1.3% (n = 300,000); AID 1662, 2009;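 active = mean replicate score, as percent of positive control median, at least 50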;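 note: strain carries kanamycin resistance gene driven by streptokinase promoter and grows in 40 µg/ml kanamycin; loss of luminescence reflects streptokinase promoter inhibition or plain growth inhibition; 0% = median of DMSO wells and 100% = positive control at its reference dose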
tim23-1 inh: growth inhibitors of tim23-1 mutant yeast, primary screen, luminescence, uHTS; S. cerevisiae tim23-1 growth, BacTiter-Glo luminescence, 24 h; inhibition, % at 20 µM; actives 1.3% (n = 330,000);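 active = growth inhibition of the mutant yeast at or above 50%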;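 note: temperature-sensitive mutant grown at 25 °C; plate controls were DMSO-treated mutant yeast for no effect and medium wells lacking yeast for full effect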
tim10 confirm: growth inhibitors of wild-type TIM10 yeast, confirmation, counter-screen for tim10-1 synthetic lethality project, single concentration, luminescence, S. cerevisiae; AID 463215, 2010; inhibition, % at 10 µM; S. cerevisiae tim10 strain growth, BacTiter-Glo luminescence, 24 h; shares compounds with TIM10 inh; actives 63% (n = 4,600);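 active = inhibition of yeast growth at or above a set limit in either of two replicates at 10 µM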;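 note: this counterscreen used the strain with wild-type TIM10; 0% = yeast with DMSO and 100% = medium wells lacking yeast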
Active calls of the source: *; ? = inconclusive; . = no result given.

SMILES	TIM10 inh	NLRP3 yeast inh	tim10-1 inh	PfHsp90 set2	SKKanGAS inh	tim23-1 inh	tim10 confirm
CC1=NN(c2ccccc2)C(=O)/C1=C\C=C\c1ccccc1	54*	11	28	.	3	42	38*
COc1cc(-c2nc3ccccn3c2/N=C/c2ccccc2)ccc1O	14	16	29	20	-3	18	.
Cc1cc(C)c(C)c(S(=O)(=O)NCC(=O)NCC2CCCCC2)c1C	20	1	25	-5	5	19	.
NC(=O)COC(=O)CCCc1c[nH]c2ccccc12	5	4	8	-7	2	11	.
Cc1scc(C(=O)N/N=C/c2ccc(OCC(C)C)cc2)c1C	44*	25	17	-17	8	30	20
Nc1nc2nc(-c3ccccc3)cc(C(F)(F)F)c2s1	47*	-17	5	18	-14	47	40*
O=C(CCc1ccccc1)NC(=S)Nc1cccc(Br)c1	48*	2	37	1	40	42	-16
Oc1ccc2ccccc2c1-c1sc(Nc2ccccc2)n[n+]1-c1ccc(F)cc1	25	25	16	-14	9	26	.
Clc1ccc(CNc2ncnc3[nH]ncc23)c(Cl)c1	.	.	.	0	.	.	.
COc1cc(/C=N/NC(=O)COc2ccccc2C)ccc1OC(=O)c1cccs1	43*	-2	30	13	21	28	41*
COC(=O)C1=C(C(=O)OC)[C@@H]2N(C)c3ccccc3[C@@]23C[C@@H](C(=O)OC)N(C(=O)c2ccc(Br)cc2)C3=N1	10	4	19	12	2	28	.
COC(=O)c1ccc(COc2ccc(/C=C(\C#N)c3nc4ccccc4[nH]3)cc2OC)o1	54*	19	9	1	29	31	33*
CC(C)(C)n1cnc2cc(NCc3cccs3)ccc21	4	4	8	1	-5	-1	.
COc1cccc(CN(C)C(=S)Nc2ccc(C)c(C)c2)c1	46*	9	30	.	3	9	3
COc1ccc(C2C(C#N)=C3NC(=O)c4c(sc5c4CCCCC5)N3C3=C2C(=O)CC(C)(C)C3)cc1 (stereo unspecified)	43*	-3	30	.	29	-21	-1
O=C(CSc1ccc2ccccc2n1)N/N=C/c1ccccc1O	41*	22	19	0	95*	30	10
O=C(C1CCC(Cn2c(=S)[nH]c3ccccc3c2=O)CC1)N1CCN(c2ccccc2)CC1 (stereo unspecified)	46*	7	26	.	?	31	37*
O=C(NC(=S)Nc1ccccc1Br)C1CCCC1	39	30	39	38	25	48	.
CC(C)OC(=O)CSc1nnc(-c2ccccc2)n1N	3	0	15	10	5	2	.
CCc1ccc2c(c1)C(=O)c1ccccc1C2=O	16	4	14	2	-19	23	.
O=C(Cc1ccccc1)N/N=C/c1cc(Br)cc(Cl)c1O	45*	24	39	9	97*	38	51*
Cc1ccc(S(=O)(=O)N2[C@@H](c3cccc(Cl)c3)C(C(=O)O)=CC[C@H]2c2cccs2)cc1	-16	22	1	-23	.	-6	.
O=C(c1ccco1)N1CCN=C1SCc1cccc(F)c1	96*	7	-10	5	-4	20	-3
O=C(O)c1ccccc1Nc1cc(Cl)c2nonc2c1[N+](=O)[O-]	-9	26	2	-8	7	12	.

Screening results as filed in PubChem BioAssay.
